In PubChem BioAssay AID1850 (Southern Research Specialized Biocontainment Screening …, 2009) one finds inhibition data, which are given here for 91 compounds.

Screen size: about 310,000 compounds; about 1,000 (0.32%) were called active. Only a sample is shown. Potency and affinity values are given separately. A number with no mark means an inactive call. No rule for the calls is given here.

The nature of the experiment: Inhibition of PhoP regulon, Salmonella typhi GFP reporter cells, confirmation, 4 h (AID 1850).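 Also: 0% = induced wells with vehicle and 100% = uninduced wells.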 To be noted: Salmonella Typhi PhoP-promoter GFP reporter, fluorescence, at 50 µM, stronger effect = higher value.
Regarding `O=C(N1CCOCC1)N1CCN(S(=O)(=O)N2CCCCC2)CC1`, the inhibition – broadly, the relative decrease from the control value, in per cent – is 5.81%.

On to `COc1ccc(NC2CCCN(C(=O)C3=NN(C)C(=O)CC3)C2)cc1OC` (stereo unspecified), for which the inhibition is -1.12%. For the compound `Cc1cccc(N2CCN(Cc3nc(-c4cccc(Cl)c4)oc3C)CC2)n1`, the inhibition is -3.9%. Regarding `Oc1[nH]c2ccc(Br)cc2c1N=Nc1ccc(F)cc1`, the inhibition is -81.9%.

Turning to `Cc1cc(=O)c2cc(Br)ccc2[nH]1`, the inhibition is 6.88%. Turning to `O=C(NCC1CCCO1)c1onc(CSc2ccc(F)c(F)c2)c1C(=O)O` (stereo unspecified), the inhibition was 1.53%. For `C=CCNC(=O)CN1CCC(c2nc3cc(C)c(C)cc3[nH]2)CC1`, the inhibition was 2.77%. In the case of `O=[N+]([O-])c1ccc(/C=N/N2CCCCC2)cc1` it was 2.58%; in that of `CCOc1ccc(-c2c(C(=O)N/N=C/c3ccc(OC)cc3)nnn2-c2nonc2N)cc1`, -14%; in that of `O=C(Cc1ccc(Cl)cc1)Nc1ccc(S(=O)(=O)Nc2cnc3ccccc3n2)cc1`, -6.63%. Regarding `CC1CCCCC1NC(=O)c1ccc(NS(=O)(=O)c2ccc3[nH]c(=O)[nH]c3c2)cc1` (stereo unspecified), the inhibition is 0.81%. `Cc1ccc(NC(=O)c2cc([N+](=O)[O-])ccc2Cl)c(O)c1`: the inhibition is 4.62%. For `CC(=O)Oc1c(C)cc(Cl)cc1C(=O)Nc1ccc([N+](=O)[O-])cc1Cl`, the inhibition is 3.87%. For the compound `CC[C@H](C)Cc1cn([C@@H](CCCCN)C(=O)NCCCCCCCCCCC(=O)N2CCNCC2)nn1`, the inhibition is 1.01%. Turning to `CCOC(=O)N1CCN(C(=O)c2cc(COc3ccc4ncccc4c3)on2)CC1`, the inhibition is -2.35%. For `COc1cccc(CNCCc2cccc(F)c2)c1OC`, the inhibition is 6.94%.

`Fc1ccc(CNCCc2ccccc2F)cc1`: the inhibition was 20.1%. As to `CCc1ccc(CNCCc2ccccc2F)cc1`, the inhibition was 19.3%. `COc1cc(OC)c(OC)cc1CNCCc1cccc(F)c1`: the inhibition is 3.05%. In the case of `Fc1ccc(CCNCc2cccc(Cl)c2)cc1` it was -1.17%; in that of `COc1cccc(CNCCc2ccccc2)c1OC`, 15.4%. As to `COc1cc(OC)c(OC)cc1CNCCc1ccc(F)cc1`, the inhibition was 1.12%. In the case of `CCc1ccc(CNCCc2ccc(F)cc2)cc1` it was 7.65%; in that of `CCN(c1ccccc1)S(=O)(=O)c1csc(C(N)=O)c1`, 1.57%. In the case of `O=C(CS(=O)(=O)c1ccc(Cl)cc1)Nc1nnc(-c2cccs2)o1` it was -4.66%; in that of `CC(C)C(NC(=O)/C=C/c1cccc([N+](=O)[O-])c1)C(C)C`, -9.13%; in that of `CCOC(=O)N1CCC(NC(=O)c2cnn3c(C(F)(F)F)cc(-c4cccc(OC)c4)nc23)CC1`, -1%.

As for `COc1ccccc1S(=O)(=O)CC(O)COc1ccccc1Cl` (stereo unspecified), the inhibition is -5.18%. In the case of `CN(CCc1ccccn1)C(=O)Nc1ccc(F)cc1` it was -7.13%; in that of `COc1ccc(-c2ccc(CCC(=O)O)n2NC(=O)c2cccs2)cc1`, -5.76%. Regarding `CN(CC(=O)Nc1ccccc1Cl)C(=O)COC(=O)c1cc([N+](=O)[O-])ccc1N1CCOCC1`, the inhibition is -1.8%. Turning to `c1csc(CNCc2ccncc2)c1`, the inhibition was 1.76%. Turning to `Fc1ccc(CNCc2ccccc2Cl)cc1`, the inhibition is 10.6%. With `Brc1ccc(CNCc2cccs2)cc1`, the inhibition is -4.52%.

As to `Fc1ccc(CNCCc2ccccc2)cc1`, the inhibition was 14.4%. In the case of `O=C(COc1ccc(Br)cc1)N1CCN(Cc2c[nH]c3ccccc23)CC1`, the inhibition was 1.07%.

On to `O=C(NCc1ccco1)/C(=C\c1ccco1)NC(=O)c1ccco1`, for which the inhibition was -9.29%.

As to `CC1=NN(c2ccc([N+](=O)[O-])cc2)C(c2ccccc2)C1` (stereo unspecified), the inhibition was -7.1%. Consider `CC1(C)CC(=O)C2=C(C1)NC(=O)CC2c1cc(F)ccc1F` (stereo unspecified), for which the inhibition was 8.24%. Regarding `CC1(C)C2CCC1(CS(=O)(=O)N1CCN(c3ccc(F)cc3)CC1)C(=O)C2` (stereo unspecified), the inhibition was -7.85%. For the compound `COc1ccc(S(=O)(=O)NC(C)C(=O)NCc2cccnc2)cc1Cl` (stereo unspecified), the inhibition was -1.39%. As for `Cc1ccc2c(c1)C1CN(C)CCC1N2S(=O)(=O)c1ccccc1` (stereo unspecified), the inhibition is 4.23%.

For the compound `Cc1ccc2c(c1)[C@@H]1CN(C)CC[C@@H]1N2S(=O)(=O)c1ccc([N+](=O)[O-])cc1`, the inhibition was 0.95%. In the case of `CN(C)c1cc[n+](CC(=O)c2ccc(OC(F)F)cc2)cc1`, the inhibition was 19.8%. For `COc1ccc(CNC(=O)c2cc(COc3c(F)cccc3F)on2)cc1OC` the value was -2.31%; for `O=C(O)CCc1ccc(-c2ccc(Br)cc2)n1-c1cccc(O)c1`, -2.3%.

As for `CCCCCOC(=O)CSc1nc2c(c(=O)[nH]c(=O)n2C)n1CCc1ccccc1`, the inhibition was 2.47%. In the case of `COCc1c(C(=O)OCC(=O)N2c3ccccc3CC2C)oc2ccccc12` (stereo unspecified) it was -3.75%; in that of `CC(C)CCC(CCNCc1ccccn1)c1ccc2c(c1)OCO2` (stereo unspecified), 21.8%. For `CC(C)C(CCNCc1ccccn1)c1ccc(Cl)cc1` (stereo unspecified), the inhibition was -0.74%.

In the case of `CC(=O)n1cc([C@H]2C=C(C(N)=O)O[C@@H](OCc3ccc(CO)cc3)C2)c2ccccc21`, the inhibition is 2.45%. With `CCCOC(=O)C[N+](C)(C)CCOC1CC2CCC1(C)C2(C)C` (stereo unspecified), the inhibition was -4.95%. As for `CCCCOC(=O)C[N+](C)(C)CCOC1CC2CCC1(C)C2(C)C` (stereo unspecified), the inhibition was -1.52%.

For the compound `Cc1ccc(Nc2ccc([N+](=O)[O-])ccc2=O)cc1`, the inhibition is -3.8%.

Turning to `Cc1cccc(C(=O)NCC(=O)N2CCN(c3ccc(Cl)cc3)CC2)c1`, the inhibition is 4.53%. For `Cc1cc(C)nc(NCCO)n1`, the inhibition was 1.84%. For `Fc1ccccc1Sc1ccccc1CNC1=NCCN1` the value was 2.16%; for `Fc1ccc(Sc2ccccc2CNC2=NCCN2)cc1`, -8.62%; for `COc1ccc(C)cc1NC(=O)C1CCN(S(=O)(=O)c2ccc3c(c2)NC(=O)CO3)CC1`, -3.38%. Turning to `CCCCn1c(N)c(N(CC(C)C)C(=O)c2cc(-c3ccc(OC)c(OC)c3)nc3ccccc23)c(=O)[nH]c1=O`, the inhibition was 11.8%. As to `CC(=O)c1cc(C(=O)NC2CCCc3c2cnn3-c2cc(C)cc(C)c2)[nH]n1` (stereo unspecified), the inhibition was -9.06%. Take `O=C(Nc1nc2ccccc2[nH]1)c1cccc(F)c1`: the inhibition is 0.03%. With `CC(C)n1cnc2c(Nc3cccc(F)c3)nc(NCCO)nc21`, the inhibition was -14.7%. In the case of `Cc1cccc(OCc2nnc3n2CCCCC3)c1` it was -4.01%; in that of `CCOC(=O)N1CCN(S(=O)(=O)c2ccc(C(=O)Nc3nnc(CSC)o3)cc2)CC1`, -31.1%; in that of `CC(OC(=O)c1ccccc1Nc1ccc(SC(F)F)cc1)C(N)=O` (stereo unspecified), -1.22%. For `C#CCOCCOCCOCCNc1nc(N2CCN(C(=O)CCCCCCCCCCNC(=O)[C@@H](CCSC)n3cc(CCO)nn3)CC2)nc(N2CCN(C(=O)CCCCCCCCCCNC(=O)[C@H](CO)n3cc(CCCCCN)nn3)CC2)n1` the value was 14.1%; for `C#CCOCCOCCOCCNc1nc(N2CCN(C(=O)CCCCCCCCCCNC(=O)[C@@H](CCSC)n3cc(CCO)nn3)CC2)nc(N2CCN(C(=O)CCCCCCCCCCNC(=O)[C@H](CCSC)n3cc(CCO)nn3)CC2)n1`, 2.16%.

In the case of `C#CCOCCOCCOCCNc1nc(N2CCN(C(=O)CCCCCCCCCCNC(=O)[C@@H](CCSC)n3cc(CCO)nn3)CC2)nc(N2CCN(C(=O)CCCCCCCCCCNC(=O)[C@H](CCC(=O)O)n3cc(CCCCCN)nn3)CC2)n1`, the inhibition was 1.19%. For `C#CCOCCOCCOCCNc1nc(N2CCN(C(=O)CCCCCCCCCCNC(=O)[C@H]([C@@H](C)CC)n3cc(CCCCN=C(N)N)nn3)CC2)nc(N2CCN(C(=O)CCCCCCCCCCNC(=O)[C@H](CO)n3cc(CCCSC)nn3)CC2)n1`, the inhibition is 0.56%. `CC(=O)Oc1ccc(C(=O)Nc2cc(C)on2)cc1`: the inhibition is 3.46%.

Consider `Nc1cccc(C(=O)N/N=C/c2ccsc2)c1`, for which the inhibition was -10.7%. In the case of `NC(=S)N=Nc1c(O)[nH]c2ccccc12` it was -2.48%; in that of `O=C(N=Nc1c(O)[nH]c2ccccc12)c1ccc(CN2CCOCC2)cc1`, 8.21%; in that of `N=C(N)N=Nc1c(O)[nH]c2ccc(Br)cc12`, -13.7%. Take `Oc1[nH]c2ccc(Br)cc2c1N=NC(=S)Nc1ccc(F)cc1`: the inhibition is 14.4%. For `COc1ccc(C(=O)C(Cc2cc(C(C)=O)ccc2OC)N2CCCC2)cc1` (stereo unspecified), the inhibition is -6.51%.

Consider `O=C(Nc1cccc(S(=O)(=O)N2CCOCC2)c1)c1cnccn1`, for which the inhibition was -6.33%. On to `Cn1c(-c2ccc(F)cc2)cnc1NCc1cccc([N+](=O)[O-])c1`, for which the inhibition was 9.25%.

As for `COc1ccc(N2CCN(c3nc(Cl)nc(Nc4ccc(F)cc4)n3)CC2)cc1`, the inhibition was -8.76%.

On to `Fc1ccc(Nc2nc(N3CCOCC3)nc(N3CCOCC3)n2)cc1`, for which the inhibition was 4.25%. As for `CCCOc1cc2c(C#N)c(N3CCCC3)nc(N)c2c(N)n1`, the inhibition was 1.34%. In the case of `N#Cc1c(N)c(C#N)c(-c2ccc3c(c2)OCO3)c2c1CCCC2` it was -3.29%. For the compound `O=[N+]([O-])c1ccc(-c2cnc[nH]2)cc1`, the inhibition is 1.02%. With `Nc1ncc(-c2ccc([N+](=O)[O-])cc2)cn1`, the inhibition was 4.2%.

For the compound `Nc1ncncc1-c1ccc2ccccc2c1`, the inhibition is -7.33%. For `Nc1c(-c2ccc(Cl)cc2)cnc2ncnn12`, the inhibition was 8.81%. Take `COc1ccc2cc(C(=O)C3CCCN(C(=O)c4cnccn4)C3)ccc2c1` (stereo unspecified): the inhibition was 8.69%. In the case of `CCc1ccccc1NC1=NCC(=O)N1C1CCCC1` it was 0.33%; in that of `COc1ccc(Nc2nc(C)cc(C)c2C#N)c(OC)c1`, -0.58%.

In the case of `COc1ccccc1CNC(=O)C1CCCN(S(C)(=O)=O)C1` (stereo unspecified), the inhibition is -3.93%.
